Experimental data published in PubChem BioAssay (NCI).
The panel holds about 79,000 compounds, 15% with a hit somewhere; the sample as a whole holds those more often. Activity calls are given as the source filed them. No stated cut-off is given here; in the data, active means growth inhibition above about 70%; inactive means the rest.

Assays:
[1] = NCI Yeast Anticancer Drug Screen. Data for the rad50 strain (AID 155);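 further: 0% = growth of vehicle-only cultures of the same strain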; conditions: S. cerevisiae rad50 strain growth inhibition; at 50.0 µM; stronger effect = higher value
Outline: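 Compounds were tested on a yeast strain with an engineered DNA damage repair alteration; the reported value is growth inhibition normalised to vehicle treatment.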

[2] = NCI Yeast Anticancer Drug Screen. Data for the mec2-1 strain (AID 157); conditions: S. cerevisiae mec2-1 strain, at 50.0 µM, stronger effect = higher value
Outline: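 Cells of the genetically defined mec2-1 yeast strain are incubated with test compound. Inhibition of growth is calculated against vehicle-treated controls.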

[3] = NCI Yeast Anticancer Drug Screen. Data for the sgs1 mgt1 strain (AID 161);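 further: 0% = growth of cultures given vehicle only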; conditions: S. cerevisiae sgs1 mgt1 strain, at 50.0 µM, stronger effect = higher value
Outline: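 Read-out: growth inhibition vs vehicle controls. Cells: mutant yeast strain deficient in DNA damage repair.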

[4] = NCI Yeast Anticancer Drug Screen. Data for the cln2 rad14 strain (AID 165);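 further: 0% = growth equal to vehicle treated cultures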; conditions: S. cerevisiae cln2 rad14 strain, at 50.0 µM, stronger effect = higher value
Outline: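 The screen exposed genetically defined yeast (cln2 rad14) to test compounds and scored growth inhibition relative to vehicle-treated controls.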

[5] = NCI Yeast Anticancer Drug Screen. Data for the mlh1 rad18 strain (AID 175); conditions: S. cerevisiae mlh1 rad18 strain growth inhibition; at 50.0 µM; stronger effect = higher value
Outline: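 Compound-treated yeast growth, normalised to vehicle controls. Strain bears defined DNA repair mutations.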

[6] = NCI Yeast Anticancer Drug Screen. Data for the bub3 strain (AID 167); conditions: S. cerevisiae bub3 mutant strain, at 50.0 µM, stronger effect = higher value
Outline: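 Growth of a checkpoint-deficient yeast mutant is measured after compound exposure. Values represent inhibition relative to vehicle.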

Measured: growth inhibition

COC(OC)C1OC(C)(C)OC1C(OS(=O)(=O)c1ccc(C)cc1)C1COC(C)(C)O1 (stereo not drawn)
inactive: [1] -14.7% | [2] -7.8% | [3] 6.45% | [4] 1.95% | [5] 12.7%

CC(=O)Nc1cscc1NC(C)=O
inactive: [1] -3.8% | [2] -10.7% | [3] 6.05% | [4] -0.2% | [5] -9.5%

Cc1cc(C)c(C(=O)O)c(C)c1Br
inactive: [1] -3% | [2] -27.4% | [3] -4.85% | [4] -34.6% | [6] 9.1% | [5] 4.5%

c1ccc(N=C(C(=Nc2ccccc2)c2ccccc2)c2ccccc2)cc1
inactive: [1] 4.7% | [2] 13.6% | [3] 3.65% | [4] -67.8% | [5] -9.05%

O=C(O)CC(NC(=O)c1cnc2ccccc2n1)C(=O)O (stereo not drawn)
inactive: [1] -3.65% | [2] -9.85% | [3] 4.3% | [4] -17.1% | [6] 12.7% | [5] -1%

COc1ccc2oc3cc(NCCN(C)C)ccc3c(=O)c2c1
inactive: [1] -4.65% | [2] -21.7% | [3] -25.6% | [4] 15.9% | [5] -19.3%

Nc1cccc2c1CCC=C2
inactive: [1] -0.05% | [2] -6.5% | [3] -3.55% | [4] -6% | [5] -1.9%

Cc1nc2c(=O)[nH]c(=S)[nH]c2[nH]c1=O
inactive: [1] -15.2% | [2] -28% | [3] -2.1% | [4] 12.5% | [5] -1%

OCC(O)C(O)C(O)C(Sc1ccccc1)Sc1ccccc1 (stereo not drawn)
inactive: [1] 7.15% | [2] 11.8% | [3] 7.4% | [4] 8.3% | [5] 16.8%

CCCCc1c2c(nc3c1CCCC3=O)CCCC2
inactive: [1] 8.7% | [2] 8.45% | [3] 27.4% | [4] 15.8% | [5] -0.8%

CCCOC(=O)Nc1cccc(Cl)c1
inactive: [1] 49.5% | [2] -8.7% | [3] 13.6% | [4] -9.95% | [5] 12.4%

CCC#CCN(CCC)CCC
inactive: [1] -8.55% | [2] 7.1% | [3] -10.7% | [4] -41.1% | [5] -18.9%

C/C=C/C(=O)OC1CCCC1
inactive: [1] 30.9% | [2] 11.7% | [3] 23.6% | [4] 18.9% | [5] 23.9%

CCC(C)NC(=O)c1ccccc1C (stereo not drawn)
inactive: [1] 6.25% | [2] -2.75% | [3] -3.2% | [4] -10.2% | [5] -0.2%

CC(C)S(=O)(=O)C(C)C
inactive: [1] 5.1% | [2] 0.35% | [3] -8.65% | [4] 11.7% | [5] -5.85%

CCOC(=O)c1ccncc1
inactive: [1] 23.6% | [2] -0.95% | [3] 21.7% | [4] -4.4% | [5] 6.4%

CCOC(CCCl)c1ccccc1 (stereo not drawn)
inactive: [1] 2.45% | [2] -12.4% | [3] -39.5% | [4] 7.85% | [5] -10.3%

CCOC(=O)Cn1c(=O)c2nc(SC)sc2n(CC)c1=S
inactive: [1] -21.8% | [2] 21.1% | [3] -1.15% | [4] -6.55% | [5] 4%

CSc1nc(=S)c2[nH]c(=S)[nH]c2[nH]1
inactive: [1] -1.2% | [2] 11.4% | [3] -6.5% | [4] -35.9% | [5] 4.05%

COC(=O)C1C(O)CCC2CN3CCc4c([nH]c5cccc(OC)c45)C3CC21 (stereo not drawn)
inactive: [1] -3.7% | [2] -14.8% | [3] 14.3% | [4] 7.85% | [5] -78.7%

O=C(N=C1C(=O)C2(CCCCC2)C2(N=C(c3ccccc3)OC2=O)C12CCCCC2)c1ccccc1 (stereo not drawn)
inactive: [1] 11.8% | [2] 8.75% | [3] 9.35% | [4] -5.05% | [6] -2.35% | [5] 14.5%

Cn1c(=O)c2[nH]c(=S)[nH]c2n(C)c1=O
inactive: [1] -5.85% | [2] -20.7% | [3] -3% | [4] 11.1% | [5] -4.75%

N=c1c2c(ncn1N)CCN(Cc1ccccc1)C2
inactive: [1] -8.55% | [2] 7.35% | [3] -11.4% | [4] -71.8% | [5] -32.8%

COc1ccccc1C1(CBr)OCCO1
inactive: [1] -6.15% | [2] -7.7% | [3] 6.55% | [4] -5.4% | [5] 9.4%

C=C1CCCCCCCCC/C=C/1SCCCSC
inactive: [1] 5.6% | [2] 26.4% | [3] -31.6% | [4] -17.9% | [5] -20.2%

O=C(CCc1ccccc1CO)NCCc1ccccc1
inactive: [1] 52% | [2] 20.9% | [3] -18.1% | [4] 7.8% | [5] 3.85%

CC(C)(O)CC(O)(C(F)(F)F)C(F)(F)F
inactive: [1] 14.3% | [2] -0.95% | [3] -3.25% | [4] -20.3% | [5] 1.9%

CN=C/C(C(C)=O)=C(\C)O
inactive: [1] 4.1% | [2] -0.05% | [3] -4.85% | [4] 3.6% | [5] 0.65%

S=C(N/N=C1\CSCc2ccccc21)Nc1cc(Cl)ccc1Cl
inactive: [1] 11.9% | [2] -4.45% | [3] 6.05% | [4] 10.2% | [5] 0.5%

S=c1[nH]nc2nc3c4ccccc4c4ccccc4c3nn12
inactive: [1] 53.7% | [2] 22.8% | [3] 10.3% | [4] 14.2% | [5] 25.7%

C[C@H](OCc1ccccc1)C(=O)N1CCS(=O)(=O)N2CCC[C@@H]2C1=O
inactive: [1] 5.05% | [2] -19.1% | [3] -18.2% | [4] 19.4% | [5] -17.9%

O=C(CSc1nnc(Cc2ccccc2)o1)Nc1ccccc1
inactive: [1] -28.1% | [2] 0.05% | [3] -38.6% | [4] -13.3% | [5] -27.1%

CN1c2ccccc2S(=O)(=O)n2c(COc3ccc(Cl)cc3)nnc21
inactive: [1] -3.4% | [2] 4.15% | [3] 2.5% | [4] 12% | [5] 2.6%

COC(=O)c1ccc(OC(=O)Nc2ccc(Br)cc2)cc1
inactive: [1] 11.3% | [2] 26.4% | [3] 27% | [6] 37.2% | [5] 19.9%

C1=C(C2=CCCCC2)CCCC1
inactive: [1] -1.35% | [2] 6% | [3] -4.35% | [6] 4.8% | [5] 4.15%

CC(=O)OC1CCC2(C)C(CCC3C2CCC2(C)C(C(C)C(=O)O)CCC32)C1 (stereo not drawn)
inactive: [1] -10.7% | [2] 1.85% | [3] 1.45% | [6] -3.6% | [5] 3.9%
